The values that follow come from PubChem BioAssay (NCI).

This is part of a sample that, as a whole, favours compounds with a hit. Of some 83,000 tested, about 20% had one in any assay.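 Results are percent growth after 48 hours of single-concentration exposure. 100 means growth as in untreated cells, lower positive values show inhibition; negative values down to -100 show cell death.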 A number with no mark means an inactive call. Active and inactive are the calls of the source. Rule for the calls: active = growth percent below 10; inactive = the rest.

Among the test systems are HCT-15 colon; SNB-75 CNS; SNB-19 CNS; U251 CNS; PC-3 prostate; SK-MEL-5 melanoma; UACC-62 melanoma; LOX IMVI melanoma; SK-MEL-28 melanoma; SK-MEL-2 melanoma; EKVX NSCLC; SN12C renal; UO-31 renal; TK-10 renal; ACHN renal; CAKI-1 renal; MOLT-4 leukemia; A498 renal; CCRF-CEM leukemia; HT29 colon.
Holding throughout (assay): NCI-60 one-dose screen, 48 h (100 = growth as untreated, 0 = no growth, -100 = all killed)
What all share (conditions): 10 µM unless noted

Turning to `CNCCNc1nc2ccccc2c2c(=O)c3cc(F)ccc3oc12`, the growth is 49.1% in the experiment on HCT-15 colon; 56.8% with SNB-75 CNS; 57.9% with SNB-19 CNS; 50.2% in the experiment with U251 CNS; 46.9% in the experiment on PC-3 prostate; 73.3% in the experiment on SK-MEL-5 melanoma. For the same compound, the growth with UACC-62 melanoma was 85%; in the experiment on LOX IMVI melanoma, 44.6%; with SK-MEL-28 melanoma, 84.5%; in the experiment on SK-MEL-2 melanoma, 100%; in the experiment with EKVX NSCLC, 71.9%; with SN12C renal, 46.9%. Also, the growth in the experiment with UO-31 renal is 37.7%; in the experiment with TK-10 renal, 80.2%; in the experiment on ACHN renal, 24%; in the experiment on CAKI-1 renal, 45%; in the experiment on MOLT-4 leukemia, 10.7%.
Regarding `O=C(NCc1cn(Cc2cccc(Oc3ccccc3)c2)nn1)c1cccnc1NCc1ccc(Cl)cc1`, the growth in the experiment with HCT-15 colon is 21.7%; in the experiment with SNB-75 CNS, 11%; in the experiment with SNB-19 CNS, 41.3%; in the experiment on U251 CNS it was 21.2%; with PC-3 prostate, 10%; in the experiment with SK-MEL-5 melanoma it was 11.3%. The growth in the experiment on UACC-62 melanoma was 27.8%; with LOX IMVI melanoma it was 39.4%; with SK-MEL-28 melanoma it was 29.5%; in the experiment with SK-MEL-2 melanoma it was 13.9%; in the experiment on EKVX NSCLC, 30.7%; in the experiment with SN12C renal, 40.9%. Also, the growth with UO-31 renal was 30.5%; with TK-10 renal, 62.2%; with ACHN renal it was 41.9%; with CAKI-1 renal, 32.2%; in the experiment with A498 renal it was -4.32% (active); with MOLT-4 leukemia, 14.6%.
As to `CC(C)(C)N1CC(OC(N)=O)C1`, the growth in the experiment on HCT-15 colon is 113%; in the experiment on SNB-75 CNS, 81.6%; in the experiment with SNB-19 CNS, 106%; with U251 CNS, 101%; with SK-MEL-5 melanoma it was 102%; in the experiment on UACC-62 melanoma it was 103%. Moreover, the growth is 96.3% with LOX IMVI melanoma; 109% in the experiment on SK-MEL-28 melanoma; 90.2% in the experiment with EKVX NSCLC; 100% in the experiment on SN12C renal; 85.5% in the experiment with UO-31 renal; 94.8% in the experiment with TK-10 renal. For the same compound, the growth was 106% with ACHN renal, 41% in the experiment on CAKI-1 renal, 105% with A498 renal and 133% in the experiment on MOLT-4 leukemia.
Consider `C=C(C)[C@@H]1CC[C@]2(CO)CC[C@]3(C)[C@H](CC[C@@H]4[C@@]5(C)C=C(C#N)C(=O)C(C)(C)[C@@H]5CC[C@]43C)[C@@H]12`, for which the growth in the experiment on HCT-15 colon is 3.8% (active); with SNB-75 CNS it was 52.1%; in the experiment with SNB-19 CNS, 18.5%; in the experiment on U251 CNS, 9.63% (active); with PC-3 prostate, 6.8% (active); with SK-MEL-5 melanoma, 12%. The growth was -33% (active) with UACC-62 melanoma; 20.9% in the experiment on SK-MEL-28 melanoma; 30.1% with SK-MEL-2 melanoma; 15.4% with EKVX NSCLC; 8.07% (active) with SN12C renal; -8.85% (active) with UO-31 renal. Moreover, the growth in the experiment with TK-10 renal is 36.2%; in the experiment with ACHN renal, 12%; with CAKI-1 renal it was 22.8%; in the experiment on A498 renal, -0.306% (active); in the experiment with CCRF-CEM leukemia it was 2.24% (active).
On to `COc1ccc(C2CC(c3ccccc3)=NN2c2nc(C)c(C(C)=O)s2)cc1` (centres undefined), for which the growth with HCT-15 colon is 98.7%; in the experiment on SNB-75 CNS it was 90.2%; in the experiment on SNB-19 CNS, 99.3%; in the experiment with U251 CNS, 100%; with PC-3 prostate it was 97%; in the experiment with SK-MEL-5 melanoma, 103%. The growth was 91.5% in the experiment with UACC-62 melanoma; 94.6% with LOX IMVI melanoma; 112% in the experiment on SK-MEL-28 melanoma; 98.4% with SK-MEL-2 melanoma; 94.6% in the experiment on EKVX NSCLC; 105% in the experiment on SN12C renal. For the same compound, the growth in the experiment with UO-31 renal was 77.4%; with TK-10 renal, 110%; in the experiment with ACHN renal, 95.5%; in the experiment on CAKI-1 renal it was 86.6%; in the experiment on CCRF-CEM leukemia, 96.3%; in the experiment with MOLT-4 leukemia it was 102%.
`c1ccc(-c2oc3ccccc3c2-c2ccccc2)cc1`: the growth in the experiment with HCT-15 colon was 93.6%; in the experiment on SNB-75 CNS, 72.5%; with SNB-19 CNS it was 99.3%; with U251 CNS, 95.9%; with PC-3 prostate, 90%; with SK-MEL-5 melanoma it was 84.3%. Moreover, the growth was 80% in the experiment on UACC-62 melanoma; 95.8% in the experiment on LOX IMVI melanoma; 113% in the experiment on SK-MEL-28 melanoma; 92.9% in the experiment on SK-MEL-2 melanoma; 96.6% in the experiment on EKVX NSCLC; 92.2% in the experiment with SN12C renal. Also, the growth was 86.4% in the experiment on UO-31 renal; 110% in the experiment on TK-10 renal; 97.3% in the experiment with ACHN renal; 69.4% in the experiment on CAKI-1 renal; 89.9% in the experiment on A498 renal; 86.1% in the experiment on CCRF-CEM leukemia. In addition, in the experiment with MOLT-4 leukemia, the growth was 54.9%.
On to `O=C1Nc2ccccc2/C1=N/N=C/c1ccsc1`, for which the growth in the experiment with HCT-15 colon is 98%; in the experiment with SNB-75 CNS, 87.8%; in the experiment with SNB-19 CNS, 95.5%; in the experiment on U251 CNS, 104%; in the experiment with PC-3 prostate, 107%; with SK-MEL-5 melanoma, 101%. For the same compound, the growth was 93% with UACC-62 melanoma; 95.1% with LOX IMVI melanoma; 110% with SK-MEL-28 melanoma; 107% with SK-MEL-2 melanoma; 90.9% with EKVX NSCLC; 95.3% in the experiment with SN12C renal. Also, the growth is 74.8% in the experiment on UO-31 renal; 137% in the experiment with TK-10 renal; 102% in the experiment with ACHN renal; 92% in the experiment on CAKI-1 renal; 103% in the experiment with MOLT-4 leukemia.
On to `C=C(C=O)C1CCC2(C(=O)O)CCC3(C)C(CCC4C5(C)CCC(O)C(C)(C)C5CCC43C)C12` (centres undefined), for which the growth in the experiment with HT29 colon was 3.49% (active); in the experiment on SNB-75 CNS, 47.1%; in the experiment with SNB-19 CNS, 66.3%; in the experiment with U251 CNS, 6.78% (active); with PC-3 prostate it was 20.4%; in the experiment on SK-MEL-5 melanoma, -96.9% (active). For the same compound, the growth with UACC-62 melanoma is -84.2% (active); in the experiment with LOX IMVI melanoma it was -74.1% (active); in the experiment on SK-MEL-28 melanoma it was -30.8% (active); with SK-MEL-2 melanoma, 30.1%; in the experiment with EKVX NSCLC, 41.9%; with SN12C renal, 21.5%. Further, the growth in the experiment on UO-31 renal was -69.3% (active); in the experiment on TK-10 renal, 50.5%; in the experiment on ACHN renal, -65.4% (active); with CAKI-1 renal, -27.6% (active); in the experiment on A498 renal, 55.2%; in the experiment on CCRF-CEM leukemia it was 6.48% (active). Also, in the experiment on MOLT-4 leukemia, the growth is 10.4%.
In the case of `Cc1ccc(NC(=O)C(Cl)Cl)cc1`, the growth with HCT-15 colon was 105%; with SNB-75 CNS, 101%; with SNB-19 CNS, 101%; with U251 CNS it was 94.7%; in the experiment with PC-3 prostate, 91.8%; in the experiment on SK-MEL-5 melanoma, 99.4%. Moreover, the growth in the experiment on UACC-62 melanoma is 98.6%; in the experiment on LOX IMVI melanoma, 99.6%; in the experiment with SK-MEL-28 melanoma, 98.2%; with SK-MEL-2 melanoma, 83.6%; in the experiment on EKVX NSCLC, 109%; in the experiment on UO-31 renal it was 83%. The growth in the experiment with TK-10 renal is 94.3%; in the experiment with ACHN renal, 100%; in the experiment on CAKI-1 renal it was 103%; with A498 renal, 80.9%; in the experiment on CCRF-CEM leukemia it was 100%; in the experiment on MOLT-4 leukemia, 14.2%.
